This is a sample that favours compounds with a hit; in the whole collection about 1.1% have one here.
MOR-DOR inv ag – inverse agonists of human mu-delta opioid receptor heterodimerization; AID 504357; hit rate 0.21% among 340,000; inhibition, % at 9.3 µM; cell-based MOR-DOR heterodimer luminescence, inverse agonism; in the data active = inhibition above about 22%, passing the limit was not always enough;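 note: 0% = cells with DMSO and 100% = wells without cells with DMSO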
OPRM1-OPRD1 ag – OPRM1-OPRD1 heterodimerization agonism; P35372+P41143; cells, luminescence; activation, % at 9.3 µM; hit rate 0.3% among 340,000; AID 504326;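 note: 0% = vehicle-treated cells and 100% = reference agonist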
HTR5A inv ctr – counter-screen for OPRM1-OPRD1 inverse agonists: human HTR5A inverse agonism; hit rate 0.083% among 340,000; inhibition, % at 9.3 µM; HTR5A cell line, luminescence; P47898; AID 504634; in the data active = inhibition mostly above about 23%, no sharp cut-off; inactive = mostly below about 18%;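 note: 0% = cells with DMSO and 100% = no-cell wells with DMSO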
Target sequence (P47898 whole entry, looked up): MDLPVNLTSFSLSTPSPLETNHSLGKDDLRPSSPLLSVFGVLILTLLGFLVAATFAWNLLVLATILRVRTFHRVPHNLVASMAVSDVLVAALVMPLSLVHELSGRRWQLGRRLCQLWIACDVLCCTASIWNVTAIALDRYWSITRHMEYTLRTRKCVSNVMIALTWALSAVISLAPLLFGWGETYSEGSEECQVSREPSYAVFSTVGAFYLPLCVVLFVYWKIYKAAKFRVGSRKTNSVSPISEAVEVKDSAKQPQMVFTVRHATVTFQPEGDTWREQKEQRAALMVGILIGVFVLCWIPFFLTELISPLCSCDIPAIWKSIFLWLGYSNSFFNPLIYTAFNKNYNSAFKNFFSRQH
HTR5A ag ctr – counter-screen for OPRM1-OPRD1 agonists: human HTR5A agonism | hit rate 0.61% among 340,000 | HTR5A agonist assay, luminescence, cell-based | P47898 | activation, % at 9.3 µM; in the data active = activation mostly above about 9.5%, no sharp cut-off; inactive = mostly below about 7.6%;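 note: 0% = cells with vehicle only and 100% = reference agonist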
MOR-DOR ag conf – confirmation of human OPRM1-OPRD1 heterodimerization agonists; shares compounds with OPRM1-OPRD1 ag; cells, MOR-DOR heterodimerization, luminescence complementation; activation, % at 9.3 µM; AID 504904; hit rate 45% among 830;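 note: 0% = vehicle-treated cells and 100% = reference agonist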
HTR5A ag ctr2 – activates human HTR5A in OPRM1-OPRD1 agonist counter-screen; shares compounds with OPRM1-OPRD1 ag; HTR5A agonist counterscreen, cell luminescence; activation, % at 9.3 µM; hit rate 8% among 830; in the data active = activation above about 17%;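 note: 0% = vehicle-treated cells and 100% = reference agonist response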
* hit, by the source's call; i = inactive; . = not tested or not shown. Cut-off read from the data, not from the text of the source, unless noted: active = activation above about 18%; inactive = the rest.

SMILES	MOR-DOR inv ag	OPRM1-OPRD1 ag	HTR5A inv ctr	HTR5A ag ctr	MOR-DOR ag conf	HTR5A ag ctr2
CCC(C)N1C(=O)/C(=C/c2ccc3c(c2)CCN3CCCCl)C(=O)NC1=S (stereo not given)	2.5	-0.5	-45.1	2.1	.	.
CCOC(=O)C1(CCc2ccccc2)CCN(Cc2ccc3c(c2)OCCO3)CC1	-120.8	24.7*	-12.7	6.1	0.9	4.0
C[C@H]1O[C@@H](OC2CC[C@]3(C=O)[C@H]4CC[C@]5(C)[C@@H](C6=CC(=O)OC6)CC[C@]5(O)[C@@H]4CC[C@]3(O)C2)CC2OC(C)(C)OC21 (stereo not given in full)	-420.2	72.8*	-127.2	32.8*	-2.4	-2.1
CC(=O)OC1CC2(O)C3CCC4CC(O)CCC4(C)C3CCC2(C)C1C1=CC(=O)OC1 (stereo not given)	-355.6	81.2*	-108.5	28.3*	0.7	62.3*
COC1=CC(=O)OC(CCc2ccc3c(c2)OCO3)C1 (stereo not given)	4.8	-0.9	6.3	2.1	.	.
CC(=O)OC1CC[C@]2(C#N)[C@H]3CC[C@]4(C)[C@H](C5C=CC(=O)O5)CCC4(O)C3CCC2(O)C1 (stereo not given in full)	-245.8	51.4*	-69.3	18.7*	17.9	21.1*
CC(=O)[C@H]1CCC2C3CC[C@H]4C[C@@H](O)CC[C@]4(C)C3CC[C@@]21C (stereo not given in full)	4.2	-0.8	14.5	-3.7	.	.
CN1C(=O)CC(c2ccccc2)Nc2ccccc21 (stereo not given)	14.5	-2.9	23.2	1.0	.	.
CC1(C)CC(CCNCc2ccc3c(c2)OCO3)(Cc2ccccc2)CCO1 (stereo not given)	-162.8	30.9*	3.0	-1.1	27.6*	-4.1
COc1ccc2c3c1OC1[C@H](O)CCC4[C@@H](C2)N(C)CC[C@]314 (stereo not given in full)	-184.7	45.9*	-9.0	3.9	2.2	3.9
O=C(c1ccc(C(F)(F)F)cc1)C1CCCN(Cc2ccc(CO)o2)C1 (stereo not given)	6.0	-1.2	16.0	1.5	.	.
COc1ccc(O)c(CN2CCCC(C(=O)c3sccc3C)C2)c1 (stereo not given)	10.2	-2.0	9.5	0.1	.	.
CCC(C)n1c(O)c(C=NCc2cccnc2)c(=O)[nH]c1=S (stereo not given)	6.1	-1.2	8.3	-6.3	.	.
CN1CC[C@]23c4c5ccc(O)c4OC2C(O)C=CC3[C@H]1C5 (stereo not given in full)	.	.	-15.4	6.7	.	-1.8
CC(=O)OC1C=CC2[C@H]3Cc4ccc(O)c5c4[C@@]2(CCN3C)C1O5 (stereo not given in full)	i	282.2*	-13.2	5.7	-1.8	-1.0
C[N+]1([O-])[C@@H]2CC(OC(=O)[C@H](CO)c3ccccc3)C[C@H]1[C@@H]1O[C@@H]12 (stereo not given in full)	10.7	-2.0	-1.8	0.5	.	.
CCOC(=O)C1(CCc2ccccc2)CCN(Cc2ccc(NC(C)=O)cc2)CC1	i	292.7*	2.1	-0.6	372.3*	0.3
Cc1cc(NC(=O)CCl)nn1C	-468.6	91.3*	-18.5	6.5	1.1	1.9
CCC(=O)C(CCN1CCOCC1)(c1ccccc1)c1ccccc1	i	271.4*	2.8	0.7	250.2*	-1.1
CC1OC(OC2CC(O)C3(CO)C4C(O)CC5(C)C(C6=CC(=O)OC6)CCC5(O)C4CCC3(O)C2)C(O)C(O)C1O (stereo not given)	-403.7	80.0*	0.1	26.1*	5.0	3.3
c1ccc(C2N3CCCN23)cc1 (stereo not given)	-2.1	0.4	10.0	1.8	.	.
C[C@]12CCC3C(CCC4=CC(O)CC[C@@]43/C=N/O)C1(O)CCC2C1=CC(=O)OC1 (stereo not given in full)	-354.9	69.2*	-105.8	28.9*	38.1*	21.6*
Cc1cc(OCC(=O)NCc2cccnc2)c2c3c(c(=O)oc2c1)CCCC3	9.4	-1.8	-3.8	-1.1	.	.
c1cncc(CNC2CCCC2)c1	11.3	-2.2	10.0	-4.1	.	.
N#CC(CCN1CCOCC1)(c1ccccc1)c1ccccc1	21.3	-4.1	2.3	-0.6	.	.
SMILES	MOR-DOR inv ag	OPRM1-OPRD1 ag	HTR5A inv ctr	HTR5A ag ctr	MOR-DOR ag conf	HTR5A ag ctr2
CCCCn1c(NS(=O)(=O)c2ccc(C)cc2)c(C(=O)OCC)c2nc3ccccc3nc21	21.6	-4.0	4.2	1.6	.	.
CCCCOC(=O)C1=C(N)OC2=C(C(=O)CCC2)[C@]12C(=O)Nc1ccccc12	-7.1	1.4	-15.9	1.3	.	.
Cc1cccc(-n2c(O)c(/C=C3/C(c4ccccc4)=Nc4ccccc43)c(=O)[nH]c2=O)c1	-17.5	3.4	-2.0	1.0	.	.
COc1ccc(C(CNC(=O)c2ccc3c(c2)CCC3)N(C)C)cc1 (stereo not given)	i	399.7*	-6.9	2.4	512.3*	-2.0
Cc1c(C(=O)c2ccccc2)c2ccccc2n1C	11.4	-2.2	-5.2	1.4	.	.
CCOC(=O)C1(CCc2ccccc2)CCN(C2CCSCC2)CC1	-10.1	1.9	6.7	-2.7	.	.
CCC(C)N1C(=O)NC(=O)C2(Cc3c(ccc4ccccc34)N(C)C2)C1=O (stereo not given)	-126.1	20.2*	-29.7	13.5	214.6*	-1.2
CN(C)C1(CNC(=O)c2ccc(Cl)c(S(=O)(=O)NCc3ccco3)c2)CCCCC1	-395.1	71.4*	17.1	-2.2	79.8*	1.2
CC1CN1P1(=O)OCC(C)([N+](=O)[O-])CO1 (stereo not given)	11.0	-2.1	-34.5	8.8	.	.
CCC(C)N1CCN(C(=O)Cc2ccccc2)CC1 (stereo not given)	11.5	-2.0	10.0	1.5	.	.
CCC(=O)OC1(c2cccc(C)c2)CC(C)N(C)CC1C (stereo not given)	-313.3	64.2*	3.0	-1.2	65.8*	-0.1
CCC(COC(=O)c1cc(OC)c(OC)c(OC)c1)(c1ccccc1)N(C)C (stereo not given)	-294.3	54.4*	16.7	-4.7	50.7*	13.5

Source: PubChem BioAssay
